Screening data as filed in PubChem.
Giardia killer: kills Giardia lamblia; AID 540267; Giardia lamblia trophozoite viability; 0.15% of 340,000 active; activity change, % at 7.66 µM, hits read low; in the data active = activity change below about -80%; inconclusive = between about -30% and that limit;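 note: parasites exposed to compound for two days anaerobically before the ATP read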
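Giardia trophozoites, 100 cells per well, were exposed to compounds for 48 hrs at 37 deg C under anaerobic conditions; viability was then read as ATP content by bioluminescence after 15-30 min at room temperature.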
Pin1 inh: blocks the human prolyl isomerase Pin1 | Q13526 | 0.009% of 390,000 active | Pin1 FP peptide displacement, HiFluor488, 10 min | Potency, µM (doses to about 115 µM), for inactives: at the top dose activity, negative = inhibition, usual class: inhibitors | AID 504891; active = well fitted inhibition curve with a large enough effect in the polarisation, with a control signal flat, not every such curve was filed as active; inconclusive = small, poorly fitted or top-dose-only effect, or effect the other way, or a change in a side signal; inactive = no such curve, though single readings can be large or run the other way; the % refers to the polarisation; note: potency is the fitted concentration of half-maximal effect
rTrxR1 inhibitor: inhibitors of rat thioredoxin reductase 1; O89049; 1% of 390,000 active; recombinant rTrxR1, NADPH fluorescence consumption, selenite substrate; Potency, µM (top dose mostly 114 µM), for inactives: at the highest dose activity change, negative = inhibition, most hits filed as inhibitors; note: potency is the fitted concentration of half-maximal effect; nearly all actives have a fitted effect of over 65% in size
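Rat TrxR1 (90 nM in the dispensed reagent) was pre-reduced with 400 uM NADPH for 5 min at room temperature, then incubated with compound for 15 min. After 400 uM selenite was added, NADPH fluorescence (Ex 340/Em 450 nm) was followed for 8 min.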
KAT2A inh: blocks human GCN5L2 histone acetyltransferase; Potency, µM (top dose mostly 58.9 µM), without a hit: top-dose activity change, negative = inhibition, most hits filed as inhibitors; GCN5L2 HAT assay, ThioGlo1 CoA-SH fluorescence; Q92830; 0.21% of 390,000 active; note: potency is the fitted concentration of half-maximal effect
Target sequence (Q92830 whole entry, looked up): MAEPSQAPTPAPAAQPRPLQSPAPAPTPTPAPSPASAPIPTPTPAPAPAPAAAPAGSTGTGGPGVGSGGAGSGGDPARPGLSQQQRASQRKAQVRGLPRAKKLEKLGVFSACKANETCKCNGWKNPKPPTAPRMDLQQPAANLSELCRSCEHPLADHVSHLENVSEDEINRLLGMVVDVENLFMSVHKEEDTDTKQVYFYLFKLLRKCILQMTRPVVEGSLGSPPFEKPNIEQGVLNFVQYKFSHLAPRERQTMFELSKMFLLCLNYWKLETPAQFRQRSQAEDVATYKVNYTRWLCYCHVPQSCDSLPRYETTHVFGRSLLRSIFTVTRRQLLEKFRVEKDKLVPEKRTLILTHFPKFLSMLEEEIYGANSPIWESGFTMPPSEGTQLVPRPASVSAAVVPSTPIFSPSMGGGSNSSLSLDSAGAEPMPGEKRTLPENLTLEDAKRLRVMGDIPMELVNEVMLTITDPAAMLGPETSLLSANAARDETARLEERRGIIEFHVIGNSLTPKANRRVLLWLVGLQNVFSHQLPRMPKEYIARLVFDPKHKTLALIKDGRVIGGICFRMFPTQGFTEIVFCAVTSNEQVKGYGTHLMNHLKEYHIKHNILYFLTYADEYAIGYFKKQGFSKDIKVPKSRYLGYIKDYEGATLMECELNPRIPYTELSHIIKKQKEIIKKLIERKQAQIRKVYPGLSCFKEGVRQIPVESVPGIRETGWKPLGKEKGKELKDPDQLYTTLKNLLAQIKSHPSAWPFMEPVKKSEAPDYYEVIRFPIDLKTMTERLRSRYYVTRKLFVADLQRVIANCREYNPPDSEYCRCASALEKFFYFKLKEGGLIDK
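Preincubate 20nM GCN5L2 with compound 15 min, RT → add 50uM ThioGlo1 + 75uM H3(1-25) + 70uM acetyl-CoA → read fluorescence 0 and 20 min. Primary qHTS; fluorescent artifacts likely.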
TrxR1 substrate: is turned over as a substrate by rat TrxR1. O89049. purified TrxR1 substrate turnover, NADPH consumption readout. Potency, µM (titrated, usually from 114 µM), for inactives: at the highest dose activity change, negative = substrate turnover. 0.01% of 390,000 active. AID 588456; note: potency is the fitted concentration of half-maximal effect; nearly all actives have a fitted effect of over 50% in size
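Rat TrxR1, dispensed at 90 nM, was prereduced with 400 uM NADPH (final) for 5 min at ~22 deg C, then incubated with compound 15 min before 400 uM selenite. A first-read NADPH fluorescence drop versus no-compound background flagged substrates.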
GALK inhibitor: inhibitors of human galactokinase; Potency, µM (series often up to 57.5 µM), for the others: at the top dose activity change, negative = inhibition, usual class: inhibitors; AID 1868; P51570; 0.007% of 270,000 active; Purified GALK, Kinase-Glo residual ATP luminescence; note: potency is the fitted concentration of half-maximal effect
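Galactose (100 uM) and ATP (35 uM) were turned over by 5 nM GALK for 1 h at RT. Kinase-Glo Plus then converted the remaining ATP into a luminescent signal.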
* marks the source's active call; other numbers are inactive results; ? = inconclusive; . = not tested or not shown; [ ] = another dose, or the depositor's remark. Rows were chosen to be rich in hits. Some 1.3% of all compounds tested hit in one or more screens of this group. Unless noted, calls come from the whole dose curve; as a rule, active = well fitted curve in the direction sought with a large enough effect; inconclusive = small, poorly fitted or top-dose-only effect, or another doubt; inactive = no such curve, though single readings can be large; an effect the other way counts as inactive or inconclusive. % is set by controls: 0 for no effect and ±100 for the full control effect.

SMILES	Giardia killer	Pin1 inh	rTrxR1 inhibitor	KAT2A inh	TrxR1 substrate	GALK inhibitor
CCOc1cccc2sc(NC(=O)CCS(=O)(=O)c3ccccc3)nc12	-7.4	6.3%	4.1%	-4.4%	-1.5%	5.0%
CC1=C(C)C(=O)C(CCCCC#CCCCC#CCO)=C(C)C1=O	-2.5	-5.8%	29.9µM*	?	4.9%[57.1 µM]	6.0%
COc1ccccc1NC(=O)CSc1nc2c(oc3ccccc32)c(=O)n1-c1ccccc1F	.	19.6%	21.8%	-4.5%	4.0%	.
Cc1ccc(-n2c3nc(=O)n(C)c(=O)c-3cc3ccccc32)cc1	-3.3	0.8%	15.1%	-11.9%	144.8%	4.9%
O=C(COc1ccccc1)N/N=C/c1ccc([N+](=O)[O-])o1	-96.9*	-15.2%	50.1µM*	-5.5%	-3.9%	-1.2%
COC(=O)c1sc2nc(-c3ccco3)ccc2c1N	?	35.7%	?	-10.2%	-9.2%	0.9%
O=C1CC(Nc2ccccc2)C(=O)N1c1ccc(N2CCOCC2)cc1 (stereo not given)	-2.2	-3.5%	-1.0%	1.2%	3.4%	0.3%
O=C(C1=NN(c2ccccc2)C2C(=O)N(c3ccc(Cl)cc3)C(=O)C12)c1ccccc1 (stereo not given)	-3.2	?	?	-6.0%	-11.9%	3.2%
O=C(NC(Cc1ccccc1)C(=O)O)NC12CC3CC(CC(C3)C1)C2 (stereo not given)	5.5	-16.4%	7.0%	1.1%	-0.7%	-1.5%
CN(C)CCN(Cc1ccccc1)S(=O)(=O)c1ccc(-c2cc(C(F)(F)F)on2)s1	.	0.5%	-7.1%[57.1 µM]	-0.4%	-12.1%[57.1 µM]	.
CN(C(=O)COC(=O)c1nc(Cl)c(Cl)c(Cl)c1Cl)C1CCS(=O)(=O)C1 (stereo not given)	-7.0	-1.6%	14.1µM*	-10.7%	8.0%[57.1 µM]	6.4%
CCCCC(=O)Nc1ncc([N+](=O)[O-])s1	-90.3*	-0.3%	7.0%[57.1 µM]	-8.3%	4.3%[57.1 µM]	1.5%
Fc1ccc(NC(=S)Nc2nccs2)cc1	-6.5	-2.0%	7.94µM*	-12.0%	0.5%	0.1%
COc1ccc(C(=O)/C=C/C(=O)N(CC(=O)NC2CCCCC2)CC2CCCO2)c(O)c1 (stereo not given)	-11.1	7.4%	1.26µM*	2.4%	-14.4%	-0.8%
O=[S+]([O-])(c1ccc2c(c1)OCCO2)N1CCN([S+](=O)([O-])c2c(F)cc(Br)cc2F)CC1	.	3.1%	.	.	.	.
CNc1ccc(Br)cc(C(=O)/C=C/c2ccc(OC)cc2)c1=O	-4.7	17.0%	-66.3%	-9.0%	-0.4%[57.1 µM]	0.9%
CCOc1ccc(C2OCCC(C)O2)cc1OC (stereo not given)	11.4	0.1%	-16.7%[57.1 µM]	.	-7.8%[2.29 µM]	.
COc1ccc(C2c3c(nc(C)[nH]c3=O)Oc3ccc4ccccc4c32)cc1OC (stereo not given)	.	-4.4%	.	.	.	.
CCOC(=O)Cc1ccc(NC(=O)Nc2nnc(N3CCCCC3C)s2)cc1 (stereo not given)	.	9.6%	14.9%	-8.6%	-0.5%	.
CCOc1ncccc1C(=O)Nc1cc2c(cc1Br)OCCO2	3.9	10.0%	6.4%	-7.3%	-1.2%	.
CCCC12CN3CC(C)(CN(C1)C3c1ccc([N+](=O)[O-])o1)C2=O (stereo not given)	-87.1*	1.0%	5.1%[57.1 µM]	-1.2%	2.8%[57.1 µM]	.
Cc1ccc(NCCC(=O)c2cccc([N+](=O)[O-])c2)cc1	-12.6	0.1%	3.55µM*	-5.5%	7.8%[57.1 µM]	3.7%
CN(C)S(=O)(=O)c1cccc(NC(=S)Nc2cc(Cl)cc(Cl)c2)c1	-11.0	-4.4%	20µM*	-0.9%	-7.8%	0.2%
O=C(N/N=C/C(Cl)=C/c1ccc([N+](=O)[O-])cc1)C(=O)Nc1cccc(C(=O)O)c1	-0.3	-20.4%	79.4µM*	-5.6%	-16.8%	-4.1%
CCN(CC)c1ccc(/C=C2\SC(=O)N(C(C)C)C2=O)o1	-7.0	?	3.98µM*	-11.2%	-19.4%[57.1 µM]	-4.0%
O=C(/C=C/c1ccc(Br)o1)NCCCN1CCOCC1	-25.8	7.7%	8.91µM*	-5.6%	-2.5%	-3.8%
